# About 410 targets per protein were measured; listed, in parts, are those with the strongest signals and a random draw of the rest.
# B1: SJCP1084 (Schistosoma japonicum) (protein)
# chain: MRIINLVIISTALLLINLLQTKSQANGEDTKNGTPDDPGLTKSTELKVEVQALLKDKKTNMRVKWNENLLDNTKPEYHNLRDEACELLLQIVRSVVPLSQDDGECKDVTFTKYVVGTKDGAVNVKLTITFKDSVAINQKPMDLKLKLENDFKNLQSESTLKATKPTFTVKVEKRLIPISKPQTTPPTTAKNDASKENVGDIGGEDSTVPTAAPATAASANEEKDEGDKDNKDSQHPNVLTSNVNDRNLIIALVALMILAIGVALTAAVKQR
# How the values were obtained:
# Test in all cases: glycan array binding signal (z-score within array); higher = stronger binding
# Conditions in all cases: glycan notation: IUPAC condensed, linker removed
# [1] = target: Gal(b1-4)GlcNAc(b1-3)Gal(b1-4)GlcNAc(b1-3)Gal(b1-4)GlcNAc(b1-3)Gal(b1-4)GlcNAc(b1-3)Gal(b1-4)GlcNAc(b1-2)Man(a1-3)[Gal(b1-4)GlcNAc(b1-3)Gal(b1-4)GlcNAc(b1-3)Gal(b1-4)GlcNAc(b1-3)Gal(b1-4)GlcNAc(b1-3)Gal(b1-4)GlcNAc(b1-2)Man(a1-6)]Man(b1-4)GlcNAc(b1-4)[Fuc(a1-6)]GlcNAc
# Outline: (§1)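 Glycan array data came from 3228 arrays in the Consortium for Functional Glycomics database, and only arrays with an available protein sequence were kept. Glycan names were put into IUPAC-condensed notation, and columns mapping to the same glycan were averaged. The binding signal is a within-array Z-score, averaged across arrays of one protein sequence run at different concentrations or buffers and across linkers. A negative Z-score can be read as non-binding.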
# [2] = target: Gal(b1-4)GlcNAc(b1-3)Gal(b1-4)GlcNAc(b1-3)Gal(b1-4)GlcNAc(b1-3)Gal(b1-4)GlcNAc(b1-3)Gal(b1-4)GlcNAc(b1-2)[Gal(b1-4)GlcNAc(b1-3)Gal(b1-4)GlcNAc(b1-3)Gal(b1-4)GlcNAc(b1-3)Gal(b1-4)GlcNAc(b1-3)Gal(b1-4)GlcNAc(b1-6)]Man(a1-6)[Gal(b1-4)GlcNAc(b1-3)Gal(b1-4)GlcNAc(b1-3)Gal(b1-4)GlcNAc(b1-3)Gal(b1-4)GlcNAc(b1-3)Gal(b1-4)GlcNAc(b1-2)Man(a1-3)]Man(b1-4)GlcNAc(b1-4)[Fuc(a1-6)]GlcNAc
# Outline: as §1
# [3] = target: Gal(b1-4)GlcNAc(b1-3)Gal(b1-4)GlcNAc(b1-3)[Gal(b1-4)GlcNAc(b1-3)Gal(b1-4)GlcNAc(b1-6)]GalNAc
# Outline: as §1
# Gal3S(b1-4)GlcNAc = target: Gal3S(b1-4)GlcNAc
# Outline: as §1
# [4] = target: GalNAc(b1-3)Gal(a1-4)Gal(b1-4)GlcNAc
# Outline: as §1
# [5] = target: GlcNAc(a1-4)Gal(b1-4)GlcNAc(b1-3)Gal(b1-4)[Fuc(a1-3)]GlcNAc(b1-3)Gal(b1-4)[Fuc(a1-3)]GlcNAc
# Outline: as §1
# [6] = target: GlcNAc(b1-3)Gal(b1-4)GlcNAc(b1-3)Gal(b1-4)GlcNAc(b1-2)Man(a1-3)[GlcNAc(b1-3)Gal(b1-4)GlcNAc(b1-3)Gal(b1-4)GlcNAc(b1-2)Man(a1-6)]Man(b1-4)GlcNAc(b1-4)GlcNAc
# Outline: as §1
# [7] = target: GlcNAc(b1-3)Gal(b1-4)GlcNAc(b1-3)Gal(b1-4)GlcNAc(b1-3)Gal(b1-4)GlcNAc(b1-2)Man(a1-3)[GlcNAc(b1-3)Gal(b1-4)GlcNAc(b1-3)Gal(b1-4)GlcNAc(b1-3)Gal(b1-4)GlcNAc(b1-2)Man(a1-6)]Man(b1-4)GlcNAc(b1-4)[Fuc(a1-6)]GlcNAc
# Outline: as §1
# [8] = target: GlcNAc(b1-3)Gal(b1-4)GlcNAc(b1-3)Gal(b1-4)GlcNAc(b1-3)Gal(b1-4)GlcNAc(b1-3)Gal(b1-4)GlcNAc(b1-2)Man(a1-3)[GlcNAc(b1-3)Gal(b1-4)GlcNAc(b1-3)Gal(b1-4)GlcNAc(b1-3)Gal(b1-4)GlcNAc(b1-3)Gal(b1-4)GlcNAc(b1-2)Man(a1-6)]Man(b1-4)GlcNAc(b1-4)[Fuc(a1-6)]GlcNAc
# Outline: as §1
# [9] = target: GlcNAc(b1-3)Gal(b1-4)GlcNAc(b1-3)Gal(b1-4)GlcNAc(b1-3)Gal(b1-4)GlcNAc(b1-3)Gal(b1-4)GlcNAc(b1-2)[GlcNAc(b1-3)Gal(b1-4)GlcNAc(b1-3)Gal(b1-4)GlcNAc(b1-3)Gal(b1-4)GlcNAc(b1-3)Gal(b1-4)GlcNAc(b1-6)]Man(a1-6)[GlcNAc(b1-3)Gal(b1-4)GlcNAc(b1-3)Gal(b1-4)GlcNAc(b1-3)Gal(b1-4)GlcNAc(b1-3)Gal(b1-4)GlcNAc(b1-2)Man(a1-3)]Man(b1-4)GlcNAc(b1-4)[Fuc(a1-6)]GlcNAc
# Outline: as §1
# GlcNAc(b1-3)Man = target: GlcNAc(b1-3)Man
# Outline: as §1
# [10] = target: Neu5Ac(a2-3)Gal(b1-3)GalNAc
# Outline: as §1
# [11] = target: Neu5Ac(a2-3)Gal(b1-3)GalNAc(b1-4)[Neu5Ac(a2-3)]Gal(b1-4)Glc
# Outline: as §1
# [12] = target: Neu5Ac(a2-3)Gal(b1-3)GlcNAc(b1-2)Man(a1-3)[GlcNAc(b1-4)][Neu5Ac(a2-3)Gal(b1-3)GlcNAc(b1-2)Man(a1-6)]Man(b1-4)GlcNAc(b1-4)GlcNAc
# Outline: as §1
# [13] = target: Neu5Ac(a2-3)Gal(b1-3)[Neu5Ac(a2-6)]GalNAc
# Outline: as §1
# [14] = target: Neu5Ac(a2-3)Gal(b1-4)GlcNAc(b1-2)Man(a1-3)[Neu5Ac(a2-3)Gal(b1-4)GlcNAc(b1-2)Man(a1-6)]Man(b1-4)GlcNAc(b1-4)GlcNAc
# Outline: as §1
# [15] = target: Neu5Ac(a2-3)Gal(b1-4)GlcNAc(b1-3)Gal(b1-3)GlcNAc
# Outline: as §1
# [16] = target: Neu5Ac(a2-3)Gal(b1-4)GlcNAc(b1-3)Gal(b1-4)GlcNAc(b1-2)Man(a1-3)[Neu5Ac(a2-3)Gal(b1-4)GlcNAc(b1-3)Gal(b1-4)GlcNAc(b1-2)Man(a1-6)]Man(b1-4)GlcNAc(b1-4)GlcNAc
# Outline: as §1
# [17] = target: Neu5Ac(a2-3)Gal(b1-4)GlcNAc(b1-3)Gal(b1-4)[Fuc(a1-3)]GlcNAc
# Outline: as §1
# [18] = target: Neu5Ac(a2-3)Gal(b1-4)[Fuc(a1-3)]GlcNAc(b1-3)Gal(b1-4)[Fuc(a1-3)]GlcNAc(b1-3)Gal(b1-4)[Fuc(a1-3)]GlcNAc
# Outline: as §1
# [19] = target: Neu5Ac(a2-3)[GalNAc(b1-4)]Gal(b1-4)Glc
# Outline: as §1
# [20] = target: Neu5Ac(a2-6)Gal(b1-3)GlcNAc(b1-3)[Gal(b1-4)GlcNAc(b1-6)]Gal(b1-4)Glc
# Outline: as §1
# [21] = target: Neu5Ac(a2-8)Neu5Gc(a2-3)Gal(b1-4)GlcNAc
# Outline: as §1
binder,measurement,setting,value
B1,glycan array binding signal (z-score),[1],4.28
same,glycan array binding signal (z-score),[2],4.79
same,glycan array binding signal (z-score),[3],1.47
same,glycan array binding signal (z-score),Gal3S(b1-4)GlcNAc,-0.79
same,glycan array binding signal (z-score),[4],0.632
same,glycan array binding signal (z-score),[5],2.09
same,glycan array binding signal (z-score),[6],1.03
same,glycan array binding signal (z-score),[7],1.66
same,glycan array binding signal (z-score),[8],-0.466
same,glycan array binding signal (z-score),[9],2.68
same,glycan array binding signal (z-score),GlcNAc(b1-3)Man,0.248
same,glycan array binding signal (z-score),[10],-0.71
same,glycan array binding signal (z-score),[11],-0.565
same,glycan array binding signal (z-score),[12],-0.628
same,glycan array binding signal (z-score),[13],-0.036
same,glycan array binding signal (z-score),[14],0.105
same,glycan array binding signal (z-score),[15],-0.757
same,glycan array binding signal (z-score),[16],-0.701
same,glycan array binding signal (z-score),[17],-0.263
same,glycan array binding signal (z-score),[18],0.379
same,glycan array binding signal (z-score),[19],-0.474
same,glycan array binding signal (z-score),[20],-0.092
same,glycan array binding signal (z-score),[21],-0.605
